Hits are enriched below; roughly 12% of the tested compounds scored in any of these assays.
JMJD2A Tudor: JMJD2A Tudor domain (human) inhibition | 390,000 compounds, 4.4% hits | Potency, µM (top dose mostly 114 µM), for the others: at the highest dose activity change, negative = inhibition, most hits filed as inhibitors | AlphaScreen JMJD2A-Tudor / H3K4me3 peptide binding | O75164; note: % is set by controls: 0 for no effect and ±100 for the full control effect; nearly all actives have a fitted effect of over 50% in size
L3MBTL1 block: L3MBTL1 (human) inhibition | Q9Y468 | AlphaScreen L3MBTL1–H3K9me1 peptide binding | Potency, µM (titrated, usually from 57.1 µM), without a hit: top-dose activity, negative = inhibition, hits mostly inhibitors | 230,000 compounds, 0.66% hits | AID 485360; note: % is set by controls: 0 for no effect and ±100 for the full control effect; nearly all actives have a fitted effect of over 60% in size
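L3MBTL1 (50 nM) pre-complexed 30 min with biotinylated H3(1-15)K9me1 peptide (75 nM), then compounds added for 30 min at room temperature; AlphaScreen streptavidin donor/nickel chelate acceptor beads (10 ug/mL final) read after 30 min dark incubation.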
Sfp PPTase inh: Sfp phosphopantetheinyl transferase inhibition; Q9F4F7; 310,000 compounds, 3.5% hits; Biochemical Sfp PPTase activity, qHTS; Potency, µM, inactives show largest response in the series, negative = inhibition, most hits filed as inhibitors;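 note: the enzyme is Sfp with the accession as filed and its product quenches rhodamine fluorescence; 0% = enzyme reaction without inhibitor and -100% = no enzyme wells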
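Compounds were incubated with enzyme (final 15 nM) for 15 min at room temperature before substrate addition started the reaction. Fluorescence at 525 nm excitation, 598 nm emission was recorded immediately and after 30 minutes.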
BAZ2B block: BAZ2B (human) inhibition; AID 504333; Potency, µM (doses to about 114 µM), for inactives: at the highest dose activity change, negative = inhibition, hits mostly inhibitors; Q9UIF8; AlphaScreen BAZ2B-H3K14Ac peptide displacement; 360,000 compounds, 4.4% hits; note: % is set by controls: 0 for no effect and ±100 for the full control effect; nearly all actives have a fitted effect of over 60% in size
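BAZ2B (50 nM) with biotin-H3(5-23)K14Ac peptide (50 nM) in PBS pH 7.4, 0.01% Tween-20, preformed 30 min, then compound 30 min at room temperature; top concentration 110uM. AlphaScreen streptavidin donor/nickel chelate acceptor beads (10 ug/mL final), 20 min dark, signal read.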
G9a block: blocks human histone lysine methyltransferase G9a; Q96KQ7; G9a H3K9 monomethylation, AlphaScreen, 2 h; Potency, µM (series often up to 102 µM), for inactives: at the top dose activity, negative = inhibition, most hits filed as inhibitors; 350,000 compounds, 8.8% hits; AID 504332; note: % is set by controls: 0 for no effect and ±100 for the full control effect; nearly all actives have a fitted effect of over 75% in size
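G9a (20 nM) preincubated 15 min RT with compounds, then 500 nM biotinylated H3K9 peptide and 20 uM SAM added; 2 h RT reaction. Monomethyl-H3K9 product detected by AlphaScreen with anti-H3K9me1 antibody, streptavidin donor and anti-rabbit IgG acceptor beads.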
HP1b chromo inh: HP1-beta chromodomain-methylated histone interaction inhibition | P83916 | AlphaScreen HP1-beta / biotin-H3K9me3 peptide binding | Potency, µM (series often up to 114 µM), inactives show at the highest dose activity change, negative = inhibition, actives largely listed as inhibitors | 390,000 compounds, 0.56% hits; note: nearly all actives have a fitted effect of over 70% in size
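Compound inhibition of the preformed complex between 50 nM HP1-beta and 50 nM biotinylated H3K9me3 peptide was read by AlphaScreen. Buffer was PBS pH 7.4 with 0.01% Tween-20. Incubations ran 30 min at room temperature, with 10 ug/mL donor/acceptor beads.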
An asterisk follows results filed as active; ? = inconclusive; nt = no result shown; [ ] = remark or other dose. Calls come from the whole dose curve; as a rule, active = well fitted curve in the direction sought with a large enough effect; inconclusive = small, poorly fitted or top-dose-only effect, or another doubt; inactive = no such curve, though single readings can be large; an effect the other way counts as inactive or inconclusive. Potency is the fitted concentration of half-maximal effect.

SMILES | JMJD2A Tudor | L3MBTL1 block | Sfp PPTase inh | BAZ2B block | G9a block | HP1b chromo inh
COc1cc(C)ccc1OCCOc1cc(C)ccc1Cl | -27%[11.4 µM] | ? | -26% | ? | ? | 31%
Cc1occc(=O)c1OC(=O)Nc1ccc(Cl)c(Cl)c1 | 25µM* | 11% | -15% | -1% | ? | 5%
O=S(=O)(c1ccc(Cl)cc1)c1nc(-c2ccco2)oc1SCc1ccccc1F | -10% | nt | nt | -24% | -17%[59 µM] | 41%
COc1ccc(OC)c(CNCc2c(C(=O)O)n(Cc3cccc(F)c3)c3cc(OC)ccc23)c1 | -27% | nt | nt | -28% | -44%[59 µM] | 26%
CCNc1ccccc(-c2ccc3ccccc3n2)c1=O | -6% | 13% | ? | -3% | 21%[59 µM] | 12%
C[C@@H](NC(=O)CN(c1ccccc1)S(=O)(=O)N(C)C)c1ccccc1 | -4% | nt | nt | 2% | 6%[59 µM] | 42%
O=c1c2cn[nH]c2[nH]c(=S)n1-c1cccc(Cl)c1 | -25% | 5% | -23% | -20% | 32µM* | 35%
COc1ccc(C(=O)NC(=S)NNC(=O)Cc2cccs2)cc1 | ? | 12% | 12% | -4% | 11µM* | 4%
CN(C)c1ccc(-c2nc3cnccn3c2Nc2cccc(C(F)(F)F)c2)cc1 | -29% | nt | nt | ? | -41%[59 µM] | 22%
Cc1ccc2[nH]c3c(c2c1)CN(C(=O)CN1c2ccc(F)cc2CCC1C)CC3 (configuration not stated) | 45µM* | -15% | 6% | 40µM* | 32µM* | ?
COc1ccccc1OCCn1ccnc1 | 3.5µM* | 30% | -30% | ? | nt | ?
Cc1nc2nc(NC(=O)c3ccc(F)cc3)[nH]n2c(=O)c1Cc1ccccc1 | -32% | nt | nt | -9% | -42%[59 µM] | 21%
Cc1cc(Cl)ccc1OCC(=O)N(Cc1ccc(N(C)C)cc1)CC1CCCO1 (configuration not stated) | 28µM* | nt | nt | 11µM* | 18µM* | ?
Cc1ccc(S(=O)(=O)Nc2ccc(N(C)C)cc2)cc1 | 56µM* | -3% | -1% | 35µM* | -148%[59 µM] | ?
[O-]/C(=C(\C(=S)Nc1ccccc1F)[n+]1ccccc1)c1ccc(OC(F)F)cc1 | -19%[11.4 µM] | nt | ? | -25% | 50µM* | 11%
CCOC(=O)/C=C/C(=O)N1CCN(C(=O)/C=C/C(=O)OCC)CC1 | -3% | nt | 8% | -8% | 56µM* | 42%
CC(Sc1nnc(-c2cccnc2)n1N)C(=O)NCCC1=CCCCC1 (configuration not stated) | -12% | 3% | nt | 7% | 56µM* | 8%
COc1cc(/C=N/NC(=O)CCN2CCCCC2)ccc1O | -3%[11.4 µM] | 10% | -3% | -3% | ? | 28%
Cc1cc(C)c(NC(=O)CN2C(=O)c3cccnc3Oc3ccc(C)cc32)c(C)c1 | -3% | nt | nt | -1% | 6%[59 µM] | 33%
COc1ccc(/C=N/Nc2ccc(C(=O)O)cc2)c(OC)c1OC | -23% | nt | 13% | 19% | ? | 35%
CN1CCCN(S(=O)(=O)c2ccccc2)c2nc3ccccc3nc21 | 72% | 69% | nt | 42% | ? | 201%
C#CCOCCOCCOCCNc1nc(N2CCN(C(=O)Cn3cc(CCCN=C(N)N)nn3)CC2)nc(N2CCN(C(=O)[C@H](CCCCN)n3cc(CCCC)nn3)CC2)n1 | -35% | -2% | nt | 79µM* | -2%[2.33 µM] | 36%
CN(C)C1CCN(CCCOc2ccc(-c3ccc(C#N)cc3)cc2)C1 (configuration not stated) | nt | nt | -6% | nt | nt | nt
Cc1ccccc1OCCn1c(=S)[nH]c2c(N)ncnc21 | 7.1µM* | nt | -29% | -24% | 1.8µM* | ?
Cc1cccc(OCCCCn2c(C3CC(=O)N(c4ccc(C)cc4C)C3)nc3ccccc32)c1 (configuration not stated) | ? | nt | nt | ? | ? | -1%
O=C(CSc1nnc(-c2ccccc2)o1)c1cccc([N+](=O)[O-])c1 | 0% | nt | nt | -17% | -23%[59 µM] | 28%
